In PubChem BioAssay AID1241 (SRMLSC, 2008):
Screen size: about 1,200 compounds; about 840 (70%) were called active. The rule behind the calls is not given here. The set was probably picked from earlier hits. The list is a sample of the results. Results with a measured potency or affinity are listed apart.

Assay: NF-kB promoter reporter activators, neuronal cells, dose response, cell-based, SH-SY5Y, luciferase (AID 1241)
Conditions: series mostly up to 30 µM; fold induction over control: at the top concentration

Fold induction over control, inactive:
CC1=C/C(=N\OS(=O)(=O)c2ccccc2)C(C)=CC1=O 0.31, Cn1c(-c2ccc(Br)o2)nc2cc(Br)ccc21 9.61, Clc1ccccc1-c1nnc(-c2cccs2)o1 9.9, O=C(Nc1nccs1)c1sc2ccccc2c1Cl 11.4 [at 15 µM], CCCCCCOc1ccc(OC(=O)c2ccncc2)cc1 5.72, CCCCCCOc1ccc(/C(N)=N/O)cc1 11.4, N#Cc1c(NCCO)nc(NCc2ccccc2)c2c1CCN(Cc1ccccc1)C2 0.9, Cc1ccccc1NC(=O)/C=C/c1ccc([N+](=O)[O-])s1 5.73 [at 15 µM], CCC(=O)Nc1cccc(C(=O)/C=C/c2ccccc2)c1 9 [at 15 µM], Cc1ccc(NC(=O)/C=C/c2cccs2)c([N+](=O)[O-])c1 10.2, Cc1nn(Cc2ccccc2)c(Cl)c1/C=C/C(=O)OCC(=O)N1CCCC1=O 1.01, Cc1cccc(NC(=O)c2csnn2)n1 1.22, COc1ccc(OCCOC(=O)c2[nH]c(C)c(C(C)=O)c2C)cc1 0.69, Cc1ccc(Nc2nc(N)nc(CSc3ncccn3)n2)cc1 8.11, Cc1cc(N2CCOCC2)ccc1/C=C1/SC(=O)NC1=O 3.2, Cc1ccc(/C=N/N=C/c2ccc(C)s2)s1 16.3, CCOC(=O)c1ccc(NC(=O)N2CCc3ccccc32)cc1 9.88, CCCCNC(=O)c1cc(-c2ccc(F)cc2)on1 20.1, COc1ccc2c(=O)c(-c3ccccc3)coc2c1 9.03, CN(C)c1ccc(C(=S)NCc2ccco2)cc1 4.68, Cc1nnc(SCC(=O)Nc2nsc(-c3ccc(C(C)(C)C)cc3)n2)s1 10.8, COc1ccc(C2=NN3C(C2)c2ccccc2OC32C(=O)N(C)c3ccccc32)cc1 (stereo not drawn) 8.01, CC(=O)c1cc(N2CCOCC2)ccc1[N+](=O)[O-] 1.03, O=C(O)/C=C\C(=O)Nc1ccccc1C#Cc1ccccc1 1.8, CC(C)Cc1cc(C(=O)Nc2cc(Br)ccc2O)no1 2.37, CCc1cc(C(=O)Nc2ccc(C)cc2Br)cs1 7.97, CC(C)c1cc(C(=O)Nc2cc(Br)ccc2O)no1 2.7, O=C(CC(SCc1ccco1)c1ccc(O)cc1)c1cccs1 (stereo not drawn) 11.4, Cc1ccc(C(=O)COC(=O)c2ccc(O)cc2)cc1 10.9, O=C(CCC(=O)c1cccs1)c1cccs1 10.6, Cc1ccc(C)c(OCC(=O)O/N=C(\N)c2ccccn2)c1 5.69, CC(C)c1ccc(/C=N/NC(=O)c2c(Cl)cnn2C)cc1 9.29, CC(=O)c1sc(NC(=O)c2cccc(C)c2)nc1C 10.6, O=C(Nc1cccnc1)c1cc(-c2ccc3c(c2)OCO3)on1 12 [at 15 µM], O=c1c2c(nc3cc(-c4ccccc4)[nH]n13)CCS2 3.49, Cc1ccc(CN2CN(S(=O)(=O)c3cccs3)c3nc4ccccc4nc32)cc1 1.19, CCOC(=O)c1sc2nc3c(cc2c1N)COC(C)(C)C3 11, Nc1c(C(=O)C2CC2)sc2nc3c(cc12)CCC3 10.5, Cc1cccc(NC(=O)c2cc3ccccc3o2)c1 11.9, O=C(Nc1ccc(Cl)cn1)c1ccc([N+](=O)[O-])o1 12.4, COc1ccc(NC(=O)c2cc3ccccc3o2)cc1 11.5, COc1ccc2oc(=N)c(C(=O)Nc3ccccc3)cc2c1 12.7, O=C(Nc1cccc(Br)c1)c1cc2ccccc2o1 10.1, CCN1C/C(=C/c2ccc(N3CCOCC3)cc2)C(=O)/C(=C/c2ccc(N3CCOCC3)cc2)C1 13 [at 15 µM], Cc1ccc(NC(=O)/C(C#N)=C(\N)C(Cl)(Cl)Cl)nc1 5.72 [at 7.5 µM], N/C(=N\OC(=O)COc1ccc(Cl)cc1Br)c1ccncc1 9.84, CN1CCN(CC(=O)Nc2ccccc2[N+](=O)[O-])CC1 1.19, COc1ccccc1/C=N\Nc1cn[nH]c(=O)c1Cl 1.17
